Results filed as inconclusive are left out. Entries that show only a call come without a potency. Activity calls are given as the source filed them. Calls come from the whole dose curve; as a rule, active = well fitted inhibition curve with a large enough effect; inconclusive = small, poorly fitted or top-dose-only effect; inactive = flat fitted curve, though single readings scatter. *1 amine or outer side, *2 acyl side, *3 side chain or, on linkers, in order; H or OH if unused. Where a SMILES comes first, the peptide text is derived from it. [ ]: non-standard residue; d: D form. X1 = O=C([C@@H](CC(O)CCl)O[*:1])[*:2]; aIle = CC[C@@H](C)[C@H](N)C(=O)O; NMeV = CN[C@H](C(=O)O)C(C)C; NMeA = CN[C@@H](C)C(=O)O; βAla = NCCC(=O)O

For the assay, the target named is ATP-dependent translocase ABCB1 (Homo sapiens) (UniProt P08183). Description: qHTS for characterization and localization of zebrafish homologs of the human ABCB1 multidrug transporter: P-gp overexpressing MDR-19 cells. From the text: The zebrafish has emerged as a potential model to study the blood-brain barrier (BBB) given its similarities with mammalian systems. However, little information has been available with regard to homologous ATP-binding cassette transporters expressed at the zebrafish BBB. Two transporters that are highly expressed at the human BBB are P-glycoprotein (P-gp, encoded by the ABCB1 gene) and ABCG2 (encoded by the ABCG2 gene). In this study, we focus on characterization of P-gp homologs in the zebrafish, which has two genes that are homologous to human ABCB1 - abcb4 and abcb5. We generated stably-transfected cell lines to determine their substrate specificities. […] Zebrafish abcb4 also colocalized with claudin 5 expression in brain endothelial cells.
A high-throughput screen was performed as previously described on empty vector transfected cells, P-gp-overexpressing MDR-19 cells and cells transfected with full-length zebrafish abcb4 (ZF Abcb4) or abcb5 (ZF Abcb5). Briefly, cells were plated into 1536-well plates at a density of 500 cells/well in 5 uL media. […] CellTiter-Glo reagent (Promega) was dispensed into the wells, incubated for 5 min and luminescence was read on a ViewLux instrument (Perkin-Elmer). […]
On the technique in general: Quantitative high-throughput screening tests each substance at several concentrations.

Chain of ATP-dependent translocase ABCB1 (Homo sapiens) (P08183 whole entry, looked up): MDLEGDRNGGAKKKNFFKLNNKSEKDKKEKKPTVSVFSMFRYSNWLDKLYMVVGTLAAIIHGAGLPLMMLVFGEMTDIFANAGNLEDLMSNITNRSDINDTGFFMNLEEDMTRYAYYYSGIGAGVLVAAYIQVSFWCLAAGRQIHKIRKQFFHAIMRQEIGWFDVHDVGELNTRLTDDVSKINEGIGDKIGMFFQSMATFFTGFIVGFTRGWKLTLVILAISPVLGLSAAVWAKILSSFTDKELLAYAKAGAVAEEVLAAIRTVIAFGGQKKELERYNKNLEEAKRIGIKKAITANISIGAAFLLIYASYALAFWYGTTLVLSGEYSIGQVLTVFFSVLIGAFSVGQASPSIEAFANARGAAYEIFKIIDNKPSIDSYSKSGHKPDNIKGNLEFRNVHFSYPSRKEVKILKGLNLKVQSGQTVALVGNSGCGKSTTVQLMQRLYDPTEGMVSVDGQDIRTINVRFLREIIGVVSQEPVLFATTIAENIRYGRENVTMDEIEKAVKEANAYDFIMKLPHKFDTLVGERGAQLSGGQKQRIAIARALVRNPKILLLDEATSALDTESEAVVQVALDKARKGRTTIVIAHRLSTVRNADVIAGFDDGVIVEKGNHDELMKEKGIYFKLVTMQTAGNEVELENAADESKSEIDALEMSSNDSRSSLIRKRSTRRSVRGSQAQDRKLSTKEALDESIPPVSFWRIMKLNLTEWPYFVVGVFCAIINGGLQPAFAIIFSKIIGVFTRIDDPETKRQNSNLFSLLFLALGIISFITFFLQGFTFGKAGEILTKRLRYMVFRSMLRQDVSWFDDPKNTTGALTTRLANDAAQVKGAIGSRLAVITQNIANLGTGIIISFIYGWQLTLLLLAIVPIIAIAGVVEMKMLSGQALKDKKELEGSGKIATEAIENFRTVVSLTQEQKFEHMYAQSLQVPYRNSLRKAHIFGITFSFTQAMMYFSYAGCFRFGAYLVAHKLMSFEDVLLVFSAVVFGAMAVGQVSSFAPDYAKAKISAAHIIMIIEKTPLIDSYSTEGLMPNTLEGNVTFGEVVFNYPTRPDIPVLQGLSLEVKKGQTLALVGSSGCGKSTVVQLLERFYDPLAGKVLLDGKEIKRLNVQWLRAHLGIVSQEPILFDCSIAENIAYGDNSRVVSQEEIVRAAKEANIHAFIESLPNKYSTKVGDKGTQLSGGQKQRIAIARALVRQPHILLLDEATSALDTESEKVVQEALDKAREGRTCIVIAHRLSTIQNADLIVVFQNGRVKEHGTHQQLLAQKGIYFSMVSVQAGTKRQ

On to `CC[C@@H](C)[C@@H]1NC(=O)[C@@H]2CCCN2C(=O)[C@@H](CC(O)CCl)OC(=O)CCNC(=O)[C@H](C)N(C)C(=O)[C@H](C(C)C)N(C)C1=O` (some centres not stated) (cyclo([NMeA][βAla][X1]P[aIle][NMeV])), for which the Potency result is “inactive”.

Take `C[C@@H]1[C@@H](CC(C[C@H]2O[C@@H]3O[C@]4(C)CC[C@@H]5[C@H](C)CC[C@@H]([C@H]2C)[C@@]35OO4)C[S+](=O)([O-])c2ccc(COC(=O)N(C)C)cc2)O[C@@H]2O[C@]3(C)CC[C@H]4[C@H](C)CC[C@@H]1[C@@]24OO3` (some centres not stated): the Potency is 1.32 µM (active).

For the origin of these results see PubChem BioAssay AID1508636 (National Center for Advancing Translational Sciences (NCATS), 2021).
